NALP3 yeast inh: blocks the NALP3 inflammasome reconstituted in yeast; AID 2825; inhibition, % at 10 µM; Yeast reconstituted NLRP3/ASC/caspase-1, beta-gal luminescence, 24 h; hit rate 0.39% among 330,000;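 active = inhibition of 50% or more; inactive = inhibition below 50%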;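 note: plate controls were induced DMSO wells for no effect and uninduced yeast grown without galactose for full effect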
tim23-1 inh: inhibits growth of tim23-1 mutant yeast; S. cerevisiae tim23-1 growth, BacTiter-Glo luminescence, 24 h; inhibition, % at 20 µM; hit rate 1.3% among 330,000;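 active = growth inhibition of the mutant yeast at or above 50%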;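 note: temperature-sensitive mutant grown at 25 °C; plate controls were DMSO-treated mutant yeast for no effect and medium wells lacking yeast for full effect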
TIM10 inh: growth inhibitors of TIM10 yeast strain; S. cerevisiae TIM10 strain growth, BacTiter-Glo luminescence, 24 h; inhibition, % at 10 µM; hit rate 1.4% among 330,000; AID 463195;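 active = inhibition of 40% or more at the single tested concentration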;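 note: wild-type TIM10 isogenic control strain grown at permissive 25 °C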
SKKanGAS inh: blocks kanamycin growth of S. pyogenes SKKanGAS strain. hit rate 1.3% among 300,000. BacTiter-Glo, 6 h. inhibition, % at 7.5 µM. AID 1662;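 active = mean replicate score, as percent of positive control median, at least 50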;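 note: strain carries kanamycin resistance gene driven by streptokinase promoter and grows in 40 µg/ml kanamycin; loss of luminescence reflects streptokinase promoter inhibition or plain growth inhibition; 0% = median of DMSO wells and 100% = positive control at its reference dose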
tim10-1 inh: tim10-1 yeast growth inhibition | hit rate 2.2% among 330,000 | inhibition, % at 20 µM | S. cerevisiae tim10-1 ts strain growth, BacTiter-Glo, 24 h | AID 463190;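 active = inhibition of at least 40%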;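 note: mutant grown at 25 °C; 0% = DMSO wells with yeast and 100% = wells holding no yeast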
tim10-1 confirm: confirmation of tim10-1 mutant yeast growth inhibitors; shares compounds with tim10-1 inh; S. cerevisiae tim10-1 ts strain growth, BacTiter-Glo, 24 h; inhibition, % at 20 µM; hit rate 56% among 7,400;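 active = inhibition of yeast growth at or above a set limit in either of two repeat tests at 20 µM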;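 note: tim10-1 mutant grown at permissive 25 °C to find synthetic lethal compounds; 0% = DMSO yeast wells and 100% = medium wells without yeast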
Starred values were filed as active, the others as inactive; x = no result shown. An excerpt weighted towards active compounds, which were near 4.6% of everything screened.

SMILES	NALP3 yeast inh	tim23-1 inh	TIM10 inh	SKKanGAS inh	tim10-1 inh	tim10-1 confirm
Cc1cc(C)cc(OCCCOc2cccc3cccnc23)c1	33.5	36.6	26.5	6.8	42.1*	33.1*
O=C(COC(=O)c1cccc(S(=O)(=O)N2CCOCC2)c1)NCCc1ccccc1	12.1	-11.2	2.2	3.2	4.4	x
Cc1ccc(/C=C/S(=O)(=O)NCc2ccc(F)cc2)cc1	2.4	4.7	16.0	-15.9	-0.6	x
O=C(Nc1ccon1)c1cc2c(s1)CCCCCC2	-31.7	43.1	33.5	-1.3	52.4*	39.5*
O=C(NC1CCCC1)c1sc(=S)n2c1[nH]c(=O)c1ccccc12	-20.1	22.8	23.8	29.7	46.8*	25.9
Cc1c2c(c(C)n1C)C(C(=O)NC1CCCCC1)N(Cc1ccccc1)C2=O (configuration not stated)	22.1	36.3	19.2	4.9	45.1*	39.0*
CCOC(=O)c1c(-c2ccc(C)o2)csc1NC(=S)NC(=O)N(C)C	-6.3	41.1	37.3	-9.2	55.4*	45.5*
Cc1cc(C#N)c2ccccc2n1	-18.6	0.0	2.7	2.8	0.9	x
O=C(NCc1cccnc1)c1ccc(-c2cc(Cl)ccc2Cl)o1	16.6	32.6	15.0	-13.1	40.2*	29.9
Cc1cccc(NC(=O)CSc2nc3ccccc3nc2N2CCCC2)c1C	9.6	23.9	5.7	5.6	17.6	x
COc1ccc(CC(=O)Nc2nc(-c3cc(OC)ccc3OC)cs2)cc1	19.9	41.7	10.0	2.7	42.6*	34.8*
Cc1ccc(S(=O)(=O)NNC(=S)NC(=O)c2ccc([N+](=O)[O-])cc2)cc1	20.2	17.2	23.5	-2.8	6.0	x
CNn1cnc2ccsc2c1=O	3.8	2.6	3.0	12.7	4.3	x
CCOC(=O)C1CN(S(=O)(=O)c2cccc(C(F)(F)F)c2)c2cc(CC(=O)OC)ccc2O1 (configuration not stated)	10.1	18.5	7.0	3.5	46.5*	24.8
S=c1[nH]nc(COc2ccccc2)n1C1CCCCC1	14.7	38.4	7.6	-4.0	5.2	x
O=C(O)C(Cc1ccccc1)N1C(=O)c2c(Cl)c(Cl)c(Cl)c(Cl)c2C1=O (configuration not stated)	5.3	17.2	6.0	-11.0	3.3	x
O=C(NCC1OCCCN1S(=O)(=O)c1cc(F)ccc1F)C(=O)NC1CCCC1 (configuration not stated)	-4.8	-8.7	-2.1	-3.2	0.9	x
COc1cc(NC(=O)c2cccs2)ccc1NC(=O)Cc1ccccc1	13.3	49.2	17.0	19.0	-15.5	x
Cc1ccc(S(=O)(=O)CCC(=O)N(CCCN2CCOCC2)c2nc3ccccc3s2)cc1	32.4	18.1	34.9	0.5	42.1*	42.4*
Fc1cccc(NC(=S)NCCc2ccccc2)c1	1.3	37.2	22.7	-9.9	36.7	x
COC(=O)CCN(Cc1ccccc1)S(=O)(=O)c1ccccc1Br	x	42.7	-15.0	x	15.0	x
CC1C=CCC2C(=O)N(c3cccc(C(=O)Nc4ccc(Br)cc4)c3)C(=O)C12 (configuration not stated)	18.0	31.2	16.8	15.3	28.9	x
[O-][n+]1cccc2c(Br)cc(Br)c(O)c21	28.1	40.3	39.8	76.1*	49.0*	22.7
CCOC(=O)C1=C(CSc2nc(C)ccc2C#N)OC(N)=C(C#N)C1c1cccc(OC)c1OC (configuration not stated)	24.3	24.7	39.4	2.3	45.2*	45.2*
CNc1nc(-c2ccccn2)nnc1-c1ccccc1	6.9	36.3	10.9	2.1	44.6*	32.1*
SMILES	NALP3 yeast inh	tim23-1 inh	TIM10 inh	SKKanGAS inh	tim10-1 inh	tim10-1 confirm
O=C(O)/C(=C\c1ccc(-c2ccccc2[N+](=O)[O-])o1)c1ccccc1	25.5	13.6	12.0	22.3	40.2*	51.5*
COc1ccc(OCC(=O)Nc2ccc(S(=O)(=O)N3CCCC3)cc2)cc1	13.2	31.0	37.3	1.3	26.1	x
Cc1nn(-c2ccc(C(=O)N3CCN(S(=O)(=O)c4ccccc4C(F)(F)F)CC3)cc2)c(C)c1Cl	23.7	14.2	20.2	x	11.2	x
C/C(=N/Nc1nc(C)cc(-c2ccccc2)n1)c1ccco1	20.5	28.0	35.4	-0.1	40.8*	23.9
Cc1cc(C)nc(-n2nc(C)cc2NC(=O)CNCc2ccccc2)n1	2.0	3.6	2.3	-10.0	25.5	x
CCOC(=O)c1sc2nc3c(cc2c1N)COC(C)(C)C3	24.1	20.1	4.2	x	40.1*	25.6

Compound activity deposited in PubChem BioAssay by several laboratories.
